Reference: the supplement of paper PMC9262897, “Low-cost anti-mycobacterial drug discovery using engineered E. coli” (Nature Communications, 2022)
Where a name gives a salt, the structure may show the parent alone. ± gives the standard deviation of the averaged measurements.

Tested on: E. coli TESEC Mtb Alr
Experiment: growth (OD600 after 10 h); higher = more growth (less inhibition)
Conditions: compound 0.1 mM
Protocol: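 TESEC Mtb Alr E. coli, or the Alr+ wild-type control, in 384-well plates with Prestwick library compounds at 0.1 mM and 1% DMSO, across arabinose induction levels of 1E3 to 1E7 nM. Growth is read as OD600 after 10 h at 37 °C in triplicate biological replicates.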

[1] = arabinose 1000 nM, raw OD600 reference: median of DMSO wells 0.294, cell-free background 0.041
[2] = arabinose 10000 nM, raw OD600 reference: median of DMSO wells 0.264, cell-free background 0.041
[3] = arabinose 100000 nM, raw OD600 reference: median of DMSO wells 0.201, cell-free background 0.041
[4] = arabinose 1000000 nM, raw OD600 reference: median of DMSO wells 0.193, cell-free background 0.041
[5] = arabinose 10000000 nM, raw OD600 reference: median of DMSO wells 0.146, cell-free background 0.041

Compound	growth [1]	growth [2]	growth [3]	growth [4]	growth [5]
CC(=O)O[C@]1(C(C)=O)CC[C@H]2[C@@H]3C=C(C)C4=CC(=O)CC[C@@H]4[C@H]3CC[C@@]21C [Nomegestrol acetate]	0.127 ± 0.02	0.0606 ± 0.0005	0.124 ± 0.0062	0.061 ± 0.0017	0.0997 ± 0.0051
Clc1ccc(CCC(Cn2ccnc2)Sc2c(Cl)cccc2Cl)cc1 (stereo not given) [Butoconazole nitrate]	0.0578 ± 0.0014	0.066 ± 0.0018	0.0622 ± 0.00087	0.0664 ± 0.00089	0.0514 ± 0.0014
N#Cc1ccc(C(c2ccc(C#N)cc2)n2cncn2)cc1 [Letrozole]	0.308 ± 0.006	0.253 ± 0.0064	0.243 ± 0.028	0.16 ± 0.0045	0.146 ± 0.0044
CCN(CC)C(=O)C1(c2ccccc2)CC1CN (stereo not given) [Milnacipran hydrochloride]	0.298 ± 0.0046	0.271 ± 0.0097	0.202 ± 0.006	0.182 ± 0.02	0.151 ± 0.0028
CCC(C)(CN(C)C)OC(=O)c1ccccc1 (stereo not given) [Amyleine hydrochloride]	0.252 ± 0.052	0.266 ± 0.0091	0.183 ± 0.011	0.173 ± 0.0043	0.142 ± 0.0057
C[C@]12CC[C@@H]3c4ccc(O)cc4CC[C@H]3[C@@H]1C[C@@H](O)[C@@H]2O [Estriol]	0.218 ± 0.018	0.277 ± 0.015	0.148 ± 0.0042	0.135 ± 0.0069	0.143 ± 0.0047
CC(C(=O)O)c1ccc(C(=O)c2cccs2)cc1 (stereo not given) [Suprofen]	0.263 ± 0.015	0.254 ± 0.008	0.205 ± 0.0094	0.214 ± 0.0056	0.138 ± 0.0024
Cc1ccccc1OCC(O)CO (stereo not given) [Mephenesin]	0.286 ± 0.0091	0.261 ± 0.016	0.209 ± 0.016	0.184 ± 0.0048	0.14 ± 0.0045
